SMILES strings stand for the structures. The list shows a part of the results. A number with no mark means an inactive call. Rule as the data show it: active = activation above about 18%; inactive = the rest.

The nature of this assay: OPRM1-OPRD1 heterodimerization promoters, counter-screen for HTR5A agonist project, cell-based, luminescence (AID 504913). Conditions: U2OS counter-screen cells, complementation luminescence, 3 h; at 9.3 µM; hits give high values.
Take `O=C(CNCc1ccco1)Nc1cc(S(=O)(=O)N2CCOCC2)ccc1N1CCCC1`: the activation was 3.16%. The same measure for `CCn1nc(C(=O)OCC(=O)N2c3ccccc3CC2C)c2ccccc2c1=O` (centres undefined): 1.02%.

As for `CNc1nnc(-c2ccco2)s1`, the activation was 4.29%. Consider `CCC(C)NC(=O)CCCc1ccccc1` (centres undefined), for which the activation is 1.02%.

As to `COc1ccccc1S(=O)(=O)NCc1ccc(C(=O)N(C)Cc2ccc(F)cc2)cc1`, the activation was 3.43%.

For `COc1ccc(-c2ocnc2C(=O)Nc2ccc3c(c2)CCC3)cc1`, the activation is -2.69%. The same measure for `COc1cc2c(-c3ccc4c(c3)OCO4)c(-c3ccsc3)oc(=O)c2cc1OC`: -2.61%; for `CCN(CC(=O)Nc1cccc(S(=O)(=O)N2CCCCC2)c1)Cc1ccccc1`: 4.65%.

Take `CC(C)CC(=O)N/C(N)=N/c1nc2ccccc2s1`: the activation is 5.76%.

Values taken from PubChem BioAssay AID504913 (The Scripps Research Institute Molecular Screening Center, 2011).
